The list is not random: actives were taken first. Their share in the collection is about 5.4%.
PNC assembly inh: inhibitors of perinucleolar compartment assembly; activity change (PNC), negative = inhibition, % at 10 µM; hit rate 3.1% among 140,000; PC3M PTB-GFP, PNC prevalence imaging, 16 h; stronger effect = lower value; AID 2417;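 active = readout at or below -70, meaning at least 70% loss of cells showing the perinucleolar compartment, a nuclear body marking cancer cells; inconclusive = readout between -30 and a set limit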;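 note: plate controls were DMSO wells for no effect and camptothecin positive control wells for full effect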
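Compounds are pinned in duplicate onto adhered PC3M cells stably expressing GFP-tagged PTB and incubated 16 h at 37 C. Cells are then fixed, nuclei stained with Hoechst, and PNC-positive cells counted.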
HPGD inh: inhibitors of human 15-hydroxyprostaglandin dehydrogenase (HPGD). purified HPGD, NADH fluorescence kinetic, PGE2 substrate. AID 894. Potency, µM, without a hit: at the top dose activity change, negative = inhibition, most hits filed as inhibitors. hit rate 4.3% among 150,000; active = well fitted inhibition curve with a large enough effect, not every such curve was filed as active; inconclusive = small, poorly fitted or top-dose-only effect, or another doubt; inactive = no such curve, though single readings can be large or run the other way; note: potency is the fitted concentration of half-maximal effect
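20 nM HPGD preincubated 15 min at room temperature with compound in 50 mM Tris-HCl pH 8, 0.01% Tween 20. Started with 1 mM NAD+ and 30 uM prostaglandin E2; NADH fluorescence (360/450 nm) read 5 times over 30-s intervals, last minus first.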
IMPase inh: cell-permeable inhibitors of inositol monophosphatase (IMPase). P97697. CHO-M1 cells, IP1 accumulation, HTRF TR-FRET ratio. inhibition (IP1 accumulation), % at 46.1 µM. 120,000 tested, under 10 active. AID 901; active = well fitted curve in the direction sought with a large enough effect in the signal ratio, not every such curve was filed as active; inconclusive = small, poorly fitted or top-dose-only effect, or a change in a side signal; inactive = no such curve, though single readings can be large or run the other way; the % refers to the signal ratio;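 note: cells stimulated with carbachol in lithium chloride buffer; plate controls were DMSO basal wells for no effect and reference inhibitor wells for full effect; higher means more IMPase inhibition seen as more IP1 and lower FRET ratio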
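In this qHTS, compounds (final up to 46 uM) act on CHO-M1 cells that are then activated through the M1 receptor with carbachol, in pH 7.4 buffer containing 50 mM LiCl, for 30 min. IP1 accumulation is quantified by the IP-One immunoassay.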
15-hLO-2 inh: inhibitors of human 15-lipoxygenase 2 (ALOX15B). purified 15hLO-2, xylenol orange hydroperoxide absorbance. hit rate 0.56% among 110,000. AID 881. Potency, µM (top dose mostly 57.1 µM), without a hit: top-dose activity change, negative = inhibition, actives largely listed as inhibitors; note: potency is the fitted concentration of half-maximal effect; nearly all actives have a fitted effect of over 60% in size
Target sequence (O15296 whole entry, looked up): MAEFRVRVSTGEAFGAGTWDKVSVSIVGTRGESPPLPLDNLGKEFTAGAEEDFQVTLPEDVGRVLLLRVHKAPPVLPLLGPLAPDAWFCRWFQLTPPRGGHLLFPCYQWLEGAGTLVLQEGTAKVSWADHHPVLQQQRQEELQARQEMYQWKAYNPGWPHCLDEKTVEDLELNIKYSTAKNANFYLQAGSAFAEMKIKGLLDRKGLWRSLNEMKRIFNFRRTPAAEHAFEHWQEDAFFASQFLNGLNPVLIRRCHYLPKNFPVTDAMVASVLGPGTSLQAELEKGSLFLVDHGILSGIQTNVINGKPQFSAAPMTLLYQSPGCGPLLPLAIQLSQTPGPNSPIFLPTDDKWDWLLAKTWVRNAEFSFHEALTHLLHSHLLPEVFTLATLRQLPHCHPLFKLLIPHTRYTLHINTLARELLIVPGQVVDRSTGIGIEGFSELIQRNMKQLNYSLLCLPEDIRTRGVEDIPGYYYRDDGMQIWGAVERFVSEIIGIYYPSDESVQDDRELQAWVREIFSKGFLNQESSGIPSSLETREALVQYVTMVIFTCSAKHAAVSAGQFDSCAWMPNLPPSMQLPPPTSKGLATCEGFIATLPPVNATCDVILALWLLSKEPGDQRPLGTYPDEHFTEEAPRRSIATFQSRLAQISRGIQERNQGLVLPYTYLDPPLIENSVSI
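Purified human 15hLO-2 (50 nM) preincubated 15 min with compound, then 45 uM arachidonic acid for 90 min at RT in 25 mM Hepes pH 7.5, 0.01% Triton X-100. Hydroperoxide detected by Fe-xylenol orange; 573/405 nm absorbance ratio.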
ALOX12 inhib: 12-hLO (ALOX12) enzyme inhibition. P18054. purified 12-hLO, xylenol orange hydroperoxide absorbance. Potency, µM (series often up to 57.1 µM), for inactives: at the top dose activity change, negative = inhibition, most hits filed as inhibitors. hit rate 0.12% among 150,000. AID 1452; note: potency is the fitted concentration of half-maximal effect; nearly all actives have a fitted effect of over 55% in size
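Hydroperoxide output read as Fe(III)-xylenol orange absorbance, 573-to-405 nm ratio, after 30 min reaction with 40 uM arachidonic acid. Enzyme: 150 nM purified human 12hLO, 15 min compound preincubation; 25 mM Hepes pH 7.0, room temperature.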
IMPase Li cell: IMPase inhibition in cells with lithium potentiation; CHO-M1 cells, IP1 TR-FRET (IP-One), carbachol + lithium; Potency, µM (highest dose often 59.4 µM), for the others: top-dose activity, negative = IMPase inhibition, hits mostly inhibitors; hit rate 0.35% among 210,000; AID 1457;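 note: IP1 builds up when IMPase is blocked and the TR-FRET signal falls; potency is the fitted concentration of half-maximal effect; plate controls were basal vehicle for no effect and high inhibitor control for full effect; nearly all actives have a fitted effect of over 50% in size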
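Concentration–response in CHO-M1 cells, lithium-potentiated; 30 min at 37C. IP1 detected by competitive TR-FRET after 10 min lysis at RT. Hill-fitted AC50.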
An asterisk follows results filed as active; ? = inconclusive; . = not tested or not shown; [ ] = dose if it differs, or a comment. Unless noted, calls come from the whole dose curve; as a rule, active = well fitted curve in the direction sought with a large enough effect; inconclusive = small, poorly fitted or top-dose-only effect, or another doubt; inactive = no such curve, though single readings can be large; an effect the other way counts as inactive or inconclusive. Unless noted, % is set by controls: 0 for no effect and ±100 for the full control effect.

SMILES	PNC assembly inh	HPGD inh	IMPase inh	15-hLO-2 inh	ALOX12 inhib	IMPase Li cell
N#Cc1c(Sc2ncc(C(F)(F)F)cc2Cl)nsc1C/C=N\OCc1ccccc1Br	-1	-25%	11	13µM*	-13%	-1%[38.3 µM]
Cc1cc(=O)oc2cc(O[C@@H]3O[C@H](C(=O)O)[C@@H](O)[C@H](O)[C@H]3O)ccc12	.	?	-1	4%	-3%	7%
Nc1n[nH]c(C(F)(F)F)c1-c1ccccc1	.	.	.	.	.	8%
O=C(O)c1cc(-c2ccc(-c3ccccc3)cc2)nc2cc3ccccc3cc12	.	-18%	.	-10%[11.4 µM]	-4%[11.4 µM]	-1%
Cc1ccc(Cn2c(CN3CCOCC3)nc3c2c(=O)n(C)c(=O)n3C)cc1	-100*	-15%	-19	.	12%	-1%
COc1cc(-c2ccc(N=Nc3ccc4c(S(=O)(=O)O)cc(S(=O)(=O)O)c(N)c4c3O)c(OC)c2)ccc1N=Nc1ccc2c(S(=O)(=O)O)cc(S(=O)(=O)O)c(N)c2c1O	.	14µM*	?	25µM*	-6%	139%
O=C(NCc1cccs1)c1ccc(N2CCCCC2)nc1	-12	16µM*	-6	0%	3%	-6%[38.3 µM]
CN=C(Nc1ccc(C(=O)OC)cc1)SC1CC(=O)N(c2ccccc2F)C1=O (stereo not given)	-108*	-10%	14	-1%	-1%	9%[38.3 µM]
O=C(COC(=O)c1ccc2ccccc2c1)Nc1ncc(C(F)(F)F)cc1Cl	4	-33%	-7	-1%	-7%	?
NS(=O)(=O)c1ccc(NC(=S)NC(=O)c2ccc(-c3ccccc3)cc2)cc1	48	-29%	-7	.	-1%	11µM*
CCCC(C(=O)O)N1C(=O)/C(=C2\C(=O)N(C)c3ccccc32)SC1=S (stereo not given)	7	25µM*	3	?	-28%	5%[38.3 µM]
Cc1cccc(-c2noc(CCC(=O)NCC3CCCO3)n2)c1 (stereo not given)	15	25µM*	13	-2%	1%	18%[38.3 µM]
C=C[C@H]1CCC=C2C(=O)CCC[C@@H]21	.	-5%	.	.	.	2%
Oc1c(Cl)cc(CN(Cc2cc(Cl)c(O)c(Cl)c2)C2CCCCC2)cc1Cl	.	-3%	.	-4%[11.4 µM]	2%[11.4 µM]	-7%
O=c1nc2ccccc2c2n1CC(CN1CCN(c3ccccc3)CC1)N2 (stereo not given)	.	.	.	.	.	-6%
CC/C=C\C[C@H](O)/C=C/C=C\C/C=C\C/C=C\CCCC(=O)O	.	-5%	.	.	5%	7%
CCOC(=O)C(=O)/C(=C\N(C)C)c1onc(-c2c(F)cccc2Cl)c1C(=O)OC	30	10µM*	6[1.84 µM]	4%[11.4 µM]	2%	42%[38.3 µM]
Cc1cc(Nc2ccc(Cl)cc2)n(-c2ccccc2)n1	-14	7.9µM*	1	25%	-14%	34%[38.3 µM]
CCN(CC)S(=O)(=O)c1ccc2oc(SCC3CN=C(c4ccc(OC)cc4)S3)nc2c1 (stereo not given)	24	14µM*	16	-13%	-4%	13%[38.3 µM]
COc1ccc(-c2cc(N)n(S(=O)(=O)c3ccc(C)cc3)n2)c(OC)c1	-91*	-15%	7	7%	-28%	5%[38.3 µM]
Clc1ccc(-c2n[nH]c3c2CCC3)cc1Cl	9	18µM*	6	62%	-30%	-5%[38.3 µM]
Oc1c(Cl)cccc1C=Nc1cc(C(F)(F)F)ccc1N1CCCC1	6	16µM*	-1	-19%	-24%	1%[38.3 µM]
O=[N+]([O-])c1ccc(O)c(/C=N/Nc2nc3ccccc3[nH]2)c1	-93*	-17%	0	.	1%	9%
O=C(O)C(O)C(O)C(O)C(O)C(=O)O (stereo not given)	.	-16%	.	4%	-4%	6%
O=C(c1ccc2c(c1)OCO2)N1CCN(c2ccc(Cl)cc2)CC1	-14	-15%	6	0%	-23%	7%[38.3 µM]
CC(C)CC(=O)NC(=S)Nc1ccc(NC(=O)c2ccco2)cc1	8	14µM*	.	.	-2%	-5%
C=C(C)COc1ccc(-c2[nH]ncc2Oc2cccc(OC)c2)c(O)c1	30	-17%	11	18%	?	9%[38.3 µM]
O=C(NCC1CCCO1)c1cc(-c2ccc(Cl)cc2Cl)on1 (stereo not given)	29	8.9µM*	10	3%	1%	-7%[38.3 µM]
O=C(NCc1ccco1)c1ccc(Oc2ccccc2)cc1	?	28µM*	0	1%	3%	32%[38.3 µM]

From PubChem
